Hits are enriched below; roughly 11% of the tested compounds scored in any of these assays.
NIH3T3 tox: Cytotoxic Profiling in NIH 3T3 Cell Line of Diverse Libraries Using Quantitative High-Throughput Screening | Potency, µM (series often up to 96.7 µM), hits mostly inhibitors | actives 4.3% (n = 94,000) | NIH 3T3 viability, CellTiter-Glo ATP luminescence, 48-72 h; also: nearly all actives have a fitted effect of over 55% in size
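First NIH 3T3 cells are plated at 400 cells/well; next compound is pinned in; then plates incubate 48 or 72 hr at 37 °C; finally CellTiter-Glo is added and luminescence read after 10 min.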
HEK293 tox: Cytotoxic Profiling in HEK 293 Cell Line of Diverse Libraries Using Quantitative High-Throughput Screening; HEK 293 viability, ATP luminescence (CellTiter-Glo), 48-72 h; Potency, µM (highest dose often 115 µM), hits mostly inhibitors; actives 6.6% (n = 94,000); AID 1345083, 2018; also: nearly all actives have a fitted effect of over 60% in size
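Cells seeded first (HEK 293, 250 cells/well), then compound added by pintool. Incubation ran 48 or 72 hr at 37 degree Celsius. CellTiter-Glo was added and luminescence imaged after 10 min at room temperature.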
hNpr1 antagonist: Natriuretic polypeptide receptor (hNpr1) antagonism - Primary qHTS. Atrial natriuretic peptide receptor 1 (Homo sapiens), P16066. HEK293 hNpr1 GloSensor cGMP, ANP-stimulated luminescence. Potency, µM (doses to about 46.3 µM), most hits filed as inhibitors. actives 1.6% (n = 76,000). AID 1347048, 2019; calls by dose curve; also: nearly all actives have a fitted effect of over 60% in size
Target sequence (P16066 whole entry, looked up): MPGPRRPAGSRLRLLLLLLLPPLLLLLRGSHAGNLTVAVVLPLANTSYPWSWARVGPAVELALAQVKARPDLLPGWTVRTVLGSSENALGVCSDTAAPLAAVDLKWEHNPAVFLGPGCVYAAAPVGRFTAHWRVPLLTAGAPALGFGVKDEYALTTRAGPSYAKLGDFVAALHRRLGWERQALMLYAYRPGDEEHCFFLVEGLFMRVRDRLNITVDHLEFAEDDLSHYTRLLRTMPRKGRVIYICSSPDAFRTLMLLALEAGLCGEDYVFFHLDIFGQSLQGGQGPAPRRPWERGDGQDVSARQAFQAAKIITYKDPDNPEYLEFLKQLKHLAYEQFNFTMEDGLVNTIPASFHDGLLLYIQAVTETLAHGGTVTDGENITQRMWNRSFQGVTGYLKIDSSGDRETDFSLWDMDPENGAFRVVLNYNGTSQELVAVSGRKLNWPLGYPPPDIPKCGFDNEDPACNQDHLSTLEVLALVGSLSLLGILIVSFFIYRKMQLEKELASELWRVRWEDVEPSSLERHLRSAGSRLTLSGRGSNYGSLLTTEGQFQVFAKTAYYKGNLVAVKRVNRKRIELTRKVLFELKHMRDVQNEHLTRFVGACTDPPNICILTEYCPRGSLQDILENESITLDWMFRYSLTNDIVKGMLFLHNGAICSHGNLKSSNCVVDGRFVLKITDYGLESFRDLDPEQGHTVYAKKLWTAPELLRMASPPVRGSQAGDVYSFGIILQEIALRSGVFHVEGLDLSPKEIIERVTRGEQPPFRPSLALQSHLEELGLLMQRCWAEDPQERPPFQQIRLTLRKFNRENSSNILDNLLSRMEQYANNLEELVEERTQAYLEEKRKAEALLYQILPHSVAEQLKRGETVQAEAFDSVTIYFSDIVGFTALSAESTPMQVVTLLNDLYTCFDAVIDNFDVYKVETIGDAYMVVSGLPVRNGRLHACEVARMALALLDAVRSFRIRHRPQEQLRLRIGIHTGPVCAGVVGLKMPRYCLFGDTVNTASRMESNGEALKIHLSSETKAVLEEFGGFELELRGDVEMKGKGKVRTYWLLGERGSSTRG
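Compound pre-incubated 30 min at room temperature on GloSensor-loaded HEK293 cells stably carrying hNpr1 and the pGS-40F cGMP biosensor. Stimulation uses hNppA at 0.1 nM final; luminescence is taken at baseline and 20 min post-agonist.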
FLuc inh-1: Firefly luciferase inhibition profiling of diverse chemical library using quantitative high-throughput screening | purified P. pyralis luciferase, luminescence, biochemical | Luciferin 4-monooxygenase (Photinus pyralis), P08659 | Potency, µM (highest dose often 115 µM), usual class: inhibitors | actives 2.5% (n = 76,000); also: nearly all actives have a fitted effect of over 65% in size
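Purified P. pyralis luciferase (10nM final) in 50mM Tris acetate pH 7.5, 10mM Mg acetate, 0.01% Tween-20, 0.05% BSA with 10uM D-luciferin and 10uM ATP. Compounds titrated qHTS. Luminescence imaged on CCD.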
FLuc SDR -ATP: Firefly luciferase (FLuc-C-HiBiT) SDR gain of signal screen - without ATP. Purified FLuc-C-HiBiT, Nano-Glo HiBiT luminescence, no ATP. actives 7.8% (n = 1,300). Potency, µM (titrated, usually from 32.7 µM), actives largely listed as activators. AID 1963318, 2024. shares compounds with FLuc inh-1; also: nearly all actives have a fitted effect of over 55% in size
FLuc SDR ATP: Firefly luciferase (FLuc-C-HiBiT) SDR gain of signal screen - plus ATP; shares compounds with FLuc inh-1; purified FLuc-C-HiBiT + ATP, HiBiT complementation luminescence; Potency, µM (doses to about 32.7 µM), actives largely listed as activators; actives 8.7% (n = 1,300);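 also: signal reports ligand binding via conformational change of the enzyme rather than luciferase catalysis; nearly all actives have a fitted effect of over 55% in size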
FLuc inh-2: Firefly luciferase (FLuc-C-HiBiT) enzymatic inhibition screen - Functional assay | actives 42% (n = 1,300) | purified FLuc-C-HiBiT enzyme, luciferin luminescence | shares compounds with FLuc inh-1 | Potency, µM (titrated, usually from 32.7 µM), hits mostly inhibitors; also: nearly all actives have a fitted effect of over 70% in size
Npr1 antag conf: Natriuretic polypeptide receptor (hNpr1) antagonism - Confirmation. shares compounds with hNpr1 antagonist. HEK293 hNpr1 cGMP GloSensor luminescence, ANP-stimulated. Potency, µM (doses to about 57.6 µM), usual class: inhibitors. actives 76% (n = 1,400); calls by dose curve; also: nearly all actives have a fitted effect of over 70% in size
NPR2 antag: Natriuretic polypeptide receptor (hNpr2) antagonism - Subtype selectivity assay; shares compounds with hNpr1 antagonist; HEK293 hNpr2 GloSensor cGMP luminescence, CNP-stimulated; Potency, µM (highest dose often 57.6 µM), hits mostly inhibitors; actives 67% (n = 1,400); AID 1347046, 2019; calls by dose curve; also: nearly all actives have a fitted effect of over 70% in size
FLuc counter: Natriuretic polypeptide receptor (hNpr1) antagonism - Confirmation firefly luciferase (FLuc) inhibition counterscreen | actives 0.7% (n = 1,400) | purified FLuc enzyme, luminescence, Km substrate | shares compounds with hNpr1 antagonist | Potency, µM (titrated, usually from 57.6 µM), usual class: inhibitors; also: series mostly up to about 58 µM
GloSensor ctrl: Natriuretic polypeptide receptor (hNpr1) antagonism - Counterscreen GloSensor control cell line; shares compounds with hNpr1 antagonist; HEK293 GloSensor cGMP, SNP-stimulated, luminescence; Potency, µM (doses to about 57.6 µM), most hits filed as inhibitors; actives 69% (n = 1,400); calls by dose curve; also: nearly all actives have a fitted effect of over 70% in size
A number is an active result; 0 = inactive; ? = inconclusive; - = not tested or not shown. Unless noted, calls follow the shape of the dose curve; as a rule, active = well fitted curve in the direction sought with a large enough effect; inconclusive = small, poorly fitted or top-dose-only effect, or another doubt; inactive = no such curve, though single readings can be large; an effect the other way counts as inactive or inconclusive.

SMILES	NIH3T3 tox	HEK293 tox	hNpr1 antagonist	FLuc inh-1	others
Cc1nc(-c2ccccc2Br)cc([C@H]2CN3CC[C@H]2C[C@@H]3CNC(=O)Nc2ccc(Cl)cc2)n1	35µM	22µM	0	0
COc1ccccc1-c1cc([C@H]2CN3CC[C@H]2C[C@@H]3CNS(=O)(=O)c2ccc(NC(C)=O)cc2)nc(C)n1	?	0	0	0
O=C(C1CCC1)N1[C@H]2CC[C@@H]1c1cnc(-c3ccccc3)nc1C2	0	?	?	0
Cn1nc(-c2ccccc2)cc1[C@H]1CN2CC[C@H]1C[C@@H]2CNC(=O)NCc1ccccc1	100µM	?	0	0
Cc1ccc(C(=O)N2[C@H]3CC[C@@H]2c2cnc(-c4ccc(F)cc4)nc2C3)cn1	0	?	0	0
CN1Cc2ccccc2-n2ccnc2C12CCN(C(=O)c1ccc(F)c(F)c1)CC2	0	0	0	0
O=C(Nc1ccccc1)Nc1ccc2n(c1=O)C[C@H]1C[C@@H]2CN(C(=O)c2ccccc2)C1	?	?	0	14µM	FLuc SDR -ATP=?;FLuc SDR ATP=0;FLuc inh-2=?
CC(C)CN1CCNc2cc(-c3ccccc3)ncc2C1	?	?	0	4µM	FLuc SDR -ATP=0;FLuc SDR ATP=0;FLuc inh-2=?
CN1CCNc2cc(Nc3ccncc3)ncc2C1	?	?	0	0
COc1ccc(CNC(=O)N2[C@H]3CC[C@@H]2c2cnc(-c4ccccc4)nc2C3)cc1	0	?	12.6µM	0	Npr1 antag conf=19.3µM;NPR2 antag=19.3µM;FLuc counter=0;GloSensor ctrl=13.7µM
O=C1NCCOCCN[C@H]2CCC[C@@H]12	0	0	0	0
CS(=O)(=O)NC[C@H]1C[C@@H]2CCN1C[C@@H]2CN1C[C@@H]2C[C@H](C1)c1cccc(=O)n1C2	0	0	0	0
CCC(CC)c1cc([C@H]2CN3CC[C@H]2C[C@@H]3CNS(C)(=O)=O)nc(-c2ccncc2)n1	0	0	0	0
COC[C@H]1C[C@@H](NC2CCN(C)CC2)[C@H](O)[C@@H]1O	0	0	0	0
CC[C@H]1CN2CC[C@H]1C[C@@H]2CNC(=O)c1ccc2c(c1)OCO2	0	0	0	0
O=C(CC1CCCC1)N1[C@H]2CC[C@@H]1c1cnc(-c3ccccc3)nc1C2	0	?	5.62µM	0	Npr1 antag conf=10.9µM;NPR2 antag=12.2µM;FLuc counter=0;GloSensor ctrl=10.9µM
Cc1nc(-c2ccccc2Br)cc([C@H]2CN3CC[C@H]2C[C@@H]3CNC(=O)Nc2cccc(C#N)c2)n1	28µM	22µM	0	0
CC[C@H]1CN2CC[C@H]1C[C@@H]2CNC(=O)Nc1cccc(SC)c1	0	0	0	0
CCC(=O)N1[C@H]2CC[C@@H]1c1cnc(-c3ccc(F)cc3)nc1C2	0	0	?	0
COCCC(=O)Nc1ccc2n(c1=O)C[C@H]1C[C@@H]2CN(CCCc2ccccc2)C1	?	?	0	0
CC(=O)c1ccc(NC(=O)NC[C@H]2C[C@@H]3CCN2C[C@@H]3CN2CCN(C)CC2)cc1	0	0	0	0
C=C[C@H]1CN2CC[C@H]1C[C@@H]2CNS(=O)(=O)c1cccc(F)c1	0	0	0	0
COCC(=O)N1CC[C@@H]2COCCN(Cc3cccnc3)[C@@H]2C1	0	0	-	-
COc1cc2c(cc1-c1ccc(CO)cc1)NC(=O)C21CCN(C)CC1	-	-	-	-	FLuc SDR -ATP=0;FLuc SDR ATP=0;FLuc inh-2=?
Cc1nc(-c2ccc(F)cc2)cc([C@H]2CN3CC[C@H]2C[C@@H]3CNC(=O)Nc2cccc(C#N)c2)n1	22µM	?	0	0
SMILES	NIH3T3 tox	HEK293 tox	hNpr1 antagonist	FLuc inh-1	others
CN1CCNc2cc(Nc3ccc(F)cc3)ncc2C1	?	?	0	3.2µM	FLuc SDR -ATP=0;FLuc SDR ATP=0;FLuc inh-2=20µM
O=[S+]1([O-])NC2(CCN(Cc3ccncc3)C2)COc2ccncc21 (stereo not drawn)	0	0	-	-
O=C1Nc2ccccc2C12CCN(Cc1ccc(C(F)(F)F)cc1)CC2	?	?	-	-	Npr1 antag conf=24.3µM;NPR2 antag=24.3µM;FLuc counter=0;GloSensor ctrl=24.3µM
CC[C@H]1CN2CC[C@H]1C[C@@H]2CN(Cc1cccs1)Cc1cccs1	45µM	45µM	?	0	Npr1 antag conf=?;NPR2 antag=?;FLuc counter=0;GloSensor ctrl=0
Cc1ccsc1C(=O)N1[C@H]2CC[C@@H]1c1cnc(-c3ccc(F)cc3)nc1C2	?	?	5.6µM	0	Npr1 antag conf=7.7µM;NPR2 antag=7.7µM;FLuc counter=0;GloSensor ctrl=6.1µM
Cc1ncccc1C(=O)N1[C@H]2CC[C@@H]1c1cnc(-c3ccc(F)cc3)nc1C2	?	?	0	0
O=C(Nc1ccc2n(c1=O)C[C@H]1C[C@@H]2CN(C(=O)Nc2ccccc2)C1)c1ccncc1	?	0	0	0
COc1cc2c(cc1OCc1cccnc1)N(C(=O)Cc1cccc(Cl)c1)CC21CCN(CC(=O)O)CC1	?	0	0	0
COc1ccc(-n2cc(C3=CCN(CCN4CCOCC4)CC3)cn2)cc1	?	?	?	4.5µM	FLuc SDR -ATP=?;FLuc SDR ATP=?;FLuc inh-2=9.9µM
CN1CCNc2cc(Nc3ccc(F)c(Cl)c3)ncc2C1	50µM	?	?	0.79µM	FLuc SDR -ATP=0;FLuc SDR ATP=0;FLuc inh-2=13µM
